Measured values from PubChem BioAssay AID1671190 (National Center for Advancing Translational Sciences (NCATS), 2021).
Hit rate of the full screen: of about 580,000 compounds, about 6,100 (1.1%) were called active. About 15% were inconclusive and are not listed. The sample as a whole holds a higher share of actives than the screen did. Values without a mark were called inactive. Calls come from the whole dose curve; as a rule, active = well fitted inhibition curve with a large enough effect; inconclusive = small, poorly fitted or top-dose-only effect, or another doubt; inactive = no such curve, though single readings can be large or run the other way.

target: Polyunsaturated fatty acid lipoxygenase ALOX12 (Homo sapiens) (UniProt P18054); test: Primary qHTS assay for inhibitors of human arachidonate 12S-lipoxygenase (ALOX12): Round 2; settings: purified 12hLO, xylenol orange hydroperoxide absorbance; series mostly up to 108 µM; activity change, negative = inhibition: at the top concentration
From the text: Assay Provider: Theodore R. Holman Ph.D. University of California, Santa Cruz, California Human lipoxygenase 12hLO is a member of the closely related lipoxygenase family of enzymes which catalyze the site-specific oxidation of arachidonic acid to various hormone precursor molecules and as such is a candidate for drug development in a variety of disease areas, such as cancer and inflammation. Inhibition of 12hLO activity was screened by utilizing arachidonic acid as a substrate. The extent of hydroperoxide product formation was measured by a secondary chromogenic reaction in which xylenol orange (XO, Sigma-Aldrich, cat. number 39,818-7) reacts with the ferric ions produced from the reaction between the hydroperoxide and ferrous ions. The Fe (III)-XO complex is characterized with red-shifted absorbance at 560 nm. A purified preparation of human 12hLO was supplied by Dr. Holman laboratory, University of California, Santa Cruz.
PROTOCOL TABLE SEQUENCE No. (e.g., 1, 2, 3, etc.); […] (e.g., Cells, Incubation, Reagent, etc.); VALUE; DESCRIPTION 1; Enzyme; 3 uL; 150 nM 12hLO enzyme solution dispensed in 1536-well Greiner black, clear bottom plates. 2; Compound; 23 nL; compounds and controls were added. 3; Incubate; 15 min; room temperature. 4; Substrate; 1 uL; 40 uM arachidonic acid (final concentration). 5; Incubate; 30 min; room temperature. 6; Reagent; 4 uL; Fe-XO solution was added to each well. 7; Incubation; 30 min; room temperature 8; Detector; absorbance; Read 1 at 405 nm absorbance using ViewLux (Perkin-Elmer) CCD imager. 9; Detector; absorbance; Read 2 at 573 nm absorbance using ViewLux (Perkin-Elmer) CCD imager. NOTES (numbers refer to sequence above) 1; 150 nM 12hLO (final concentration) in buffer solution (25 mM Hepes, 0.01% Triton X-100, pH 7.0) was dispensed in columns 1, 2, 5-48. Column 1 is neutral (100% activity). Buffer only was dispensed in columns 3 and 4 as no enzyme negative controls. The plates were covered with metal lids with gas-exchange holes. 2; Compounds were pin transferred via a Kalypsys Pin Tool (Wako USA) in column 5-48. Control compound was transferred in column 2, titration of nordihydroguaiaretic acid (NDGA, Sigma-Aldrich, N5023) with top concentration of 20 mM in DMSO then 1:3 dilution in duplicate. Dilution factor of 23 nL into 4 uL final assay volume. 3; Covered assay plates were incubated for 15 min at room temperature. 4; Substrate was added to start the reaction; 40 uM arachidonic acid (Sigma-Aldrich, St. Louis, MO) was dispensed throughout the plate. 6; Chromogenic detection reagent solution (divalent iron/xylenol orange, Fe-XO) was added to each well: 200 uM xylenol orange, 300 uM ferrous ammonium sulfate prepared freshly in 50 mM sulfuric acid. 8, 9; Two absorbance readouts were obtained at 405 nm and at 573 nm using a ViewLux high-throughput CCD plate imager (Perkin-Elmer). The 573 to 405 (Read 2 / Read 1) absorbance ratio was used to compute reaction progress.
% is set by controls: 0 for no effect and ±100 for the full control effect; potency is the fitted concentration of half-maximal effect.

Polyunsaturated fatty acid lipoxygenase ALOX12 (Homo sapiens), sequence (P18054 whole entry, looked up): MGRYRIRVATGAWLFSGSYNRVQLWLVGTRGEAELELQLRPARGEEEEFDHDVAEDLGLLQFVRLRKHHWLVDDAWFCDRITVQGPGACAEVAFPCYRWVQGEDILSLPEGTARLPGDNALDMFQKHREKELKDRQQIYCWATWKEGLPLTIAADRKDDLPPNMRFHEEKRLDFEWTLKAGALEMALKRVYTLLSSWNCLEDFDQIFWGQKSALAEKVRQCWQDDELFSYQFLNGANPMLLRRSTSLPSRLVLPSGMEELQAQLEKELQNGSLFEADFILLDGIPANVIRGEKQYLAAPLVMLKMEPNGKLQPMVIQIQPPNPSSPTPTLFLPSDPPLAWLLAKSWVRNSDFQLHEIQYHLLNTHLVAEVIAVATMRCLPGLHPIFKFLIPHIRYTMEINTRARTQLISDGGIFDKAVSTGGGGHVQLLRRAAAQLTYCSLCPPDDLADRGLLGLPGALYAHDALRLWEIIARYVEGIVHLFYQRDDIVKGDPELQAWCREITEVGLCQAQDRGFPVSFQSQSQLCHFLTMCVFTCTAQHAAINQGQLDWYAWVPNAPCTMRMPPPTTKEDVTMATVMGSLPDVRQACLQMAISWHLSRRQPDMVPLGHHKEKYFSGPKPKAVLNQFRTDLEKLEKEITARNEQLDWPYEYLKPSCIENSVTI

| Compound | activity change, negative = inhibition | Potency |
| --- | --- | --- |
| CCc1nnsc1C(=O)N(C)Cc1c(F)cccc1Cl | 34% |  |
| COc1ccc(C2C(=O)N(C3CCCCCC3)CC(=O)N2CCc2ccc(Cl)cc2)cc1OC (configuration not stated) | -25.5% |  |
| CCN(CC)S(=O)(=O)c1ccc2c(c1)c(=O)n(CC(=O)N1CCCCCC1)c(=O)n2C | 3.26% |  |
| CC(C)NC(=O)N1Cc2[nH]cnc2C[C@H]1c1nc(-c2ccc(Cl)cc2)no1 |  | 14.1 µM (active) |
| S=c1[nH]nc(-c2ccc(Cl)cc2)n1CC1CCCO1 (configuration not stated) |  | 44.7 µM (active) |
| O=C(Nc1ccc(Br)c2cccnc12)c1ccc(Cn2cc([N+](=O)[O-])cn2)o1 |  | 15.8 µM (active) |
| CC(C)CCN1CC2(CCCN(C(=O)c3ccn(C)c(=O)c3)C2)CCC1=O (configuration not stated) | -3.41% |  |
| C/C(=N\NC(N)=S)c1cccnc1 | -6.29% |  |
| COc1cccc(-c2nc3n(n2)C(c2ccccc2Cl)C(C(N)=O)=C(C)N3)c1 (configuration not stated) | 337% |  |
| CCCCC(CC(C)O)c1n[nH]c(=S)n1-c1ccccc1 (configuration not stated) | -11.3% |  |
| Cn1cc(-c2cnc3n[nH]c(-c4ccccc4)c3n2)cn1 | 24.5% [at 176 µM] |  |
| NC(=O)c1cccc(NC(=O)c2cccc3cccnc23)c1 | -20.1% |  |
| Cc1[nH]c2ccccc2c1C(=O)C(C)Sc1ccc2c(c1)OCCCO2 (configuration not stated) |  | 14.1 µM (active) |
| COc1ccc(C)cc1Nc1nc(C)nc2c1oc1ccccc12 |  | 35.5 µM (active) |
| Cc1oc(-c2ccc(OC(C)C)cc2)nc1CSc1nc2c(c(=O)[nH]1)CCC2 | -5.3% |  |
| CC(C)c1cccc(NC(=O)Cc2n[nH]c(=O)c3ccccc23)c1 | 6.42% |  |
| CNC(=O)c1ccc(-c2nc(CN3CCN(C(=O)Nc4ccc(C)c(C)c4)CC3)c(C)o2)cc1 | 8.91% |  |
| COc1ccc(CCNc2ncnc3c2cnn3-c2ccc(C)cc2)cc1 |  | 28.2 µM (active) |
| CCN(CC)C(=O)Oc1ccc2c(C)c(-c3ccc(OC)cc3)c(=O)oc2c1 | 55.5% |  |
| CCc1cccc(NC(=O)Nc2cn(CC(C)C)c(=O)c3ccccc23)c1 | -24.1% |  |
| O=C(CN1CCN(C/C=C/c2ccccc2)CC1)Nc1ccc(F)cc1F | 3.73% |  |
| Cc1ccccc1/C=C/C(=O)NC(C)CO (configuration not stated) | 31.2% |  |
| CSc1ccc(/C=N/N2CCN(Cc3ccccc3Cl)CC2)cc1 | -1.35% |  |
| COC(=O)Cc1cc(=O)n(-c2nc3ccccc3s2)[nH]1 |  | 6.31 µM (active) |
| COc1cc(C2C(C(=O)c3ccco3)=C(O)C(=O)N2c2cc(C)on2)ccc1OCc1ccccc1 (configuration not stated) | -24.9% |  |
| NC(=O)Cc1csc(NC(=O)CCc2ncc(-c3ccc(Cl)cc3Cl)o2)n1 | 5.2% |  |

| Compound | activity change, negative = inhibition | Potency |
| --- | --- | --- |
| Cc1cccc(OCCn2c(CN3CCCCC3)nc3ccccc32)c1 | 5.02% |  |
| OCCCNC(=S)Nc1ccccc1F | 0.703% |  |
| COc1cc(C(=O)Nc2ccc(C)cc2)nc2ccc(Cl)cc12 | 0.694% |  |
| CCc1ccc(C=C2SC(=S)NC2=O)cc1 |  | 10.9 µM (active) |
| CCC(CO)Nc1nc2c(c(=O)n(C)c(=O)n2C)n1Cc1c(Cl)cccc1Cl (configuration not stated) | -8.11% |  |
| O[C@H]1C[C@H](c2ccc(Cl)cc2)N(Cc2cccs2)C[C@@H]1n1cc(C2CC2)nn1 |  | 44.7 µM (active) |
| Cc1nc(C)c(C(=O)N2CCCC(C(=O)NCc3ccccc3)CCNC(=O)CC2)s1 (configuration not stated) | -1.73% |  |
| O=C(NC1CCCCCC1)C1CCN(C(=O)c2ccc(Cl)cc2)CC1 | 240% |  |
| O=C(Nc1cc(F)ccc1F)c1cc(C2CC2)nn1-c1ccccc1 | 28.5% |  |
| Fc1ccc(OC2CN(Cc3cccnc3)C2)c(F)c1 | 10.3% [at 12.5 µM] |  |
| Cc1[nH]c2ccccc2c1C=O | 8.16% |  |
| CCCNC(=O)C(C)OC(=O)c1cc(=O)[nH]c2ccccc12 (configuration not stated) | -59.8% |  |
| O=C(COC(=O)c1cc2ccccc2cc1O)Nc1ccc(Cl)cc1C(F)(F)F | 6.37% |  |
| CC(=O)N1CCC2(CCCN(Cc3ccccc3)C2)CC1 | -19.8% [at 57.4 µM] |  |
| CCCCc1ccc(C(=O)Cn2nnc(-c3cccc(F)c3)n2)cc1 | -34.4% |  |
| O=C(Cc1cccc(Cl)c1)N1CCC(c2nn(-c3ccc(Cl)cc3)c(=O)[nH]2)CC1 |  | 20 µM (active) |
| CCCOC(=O)c1cc(NC(=O)c2cc(Cl)c(OC)c(Cl)c2)ccc1N1CCOCC1 |  | 5.62 µM (active) |
| O=C(COC(=O)c1cnccn1)Nc1cccc2ccccc12 | -1.25% |  |
| N#Cc1cccc(NC(=O)O[C@@H]2CO[C@H]3[C@@H]2OC[C@@H]3Nc2nccc(-c3ccccc3)n2)c1 | 8.46% |  |
| COc1ccc2c(C)c(CCC(=O)N3CCN(C)CC3)c(=O)oc2c1 | -5.95% |  |
| CCOc1ccccc1N1CCN(c2nc(-c3cccnc3)nc3ccccc23)CC1 | 3.11% |  |
| COc1ccc(NC(=O)[C@@H]2C[C@@H](c3cccc(C(F)(F)F)c3)N(Cc3cnn(C)c3)C2)cn1 | 0.79% |  |
| Cc1ccc(NC2(C#N)C(=O)Nc3ccccc32)cc1 (configuration not stated) | 0% |  |
| Cc1ccccc1NC(=O)c1cc2cc([N+](=O)[O-])ccc2oc1=O | 14.5% |  |
| COC(=O)c1sc2ncccc2c1-n1c(C)ccc1C | 3.01% |  |
| CCOC(=O)C(NC(=O)c1ccccc1)(OC(C)C)C(F)(F)F (configuration not stated) | 3.32% |  |
